In the supplement of paper PMC10849652:
Targets with a hit are over-represented here; the source holds about 8,800 in all. About 0.5% of all pairs of compound and target were hits.

What was measured:
Assay in all cases: log2 fold change, soluble protein after heating vs DMSO (PISA); higher = thermal stabilisation; K562 lysate, 10 uM; active = over 0.2 and 3.5 SD of the protein, either way, in both replicates (recomputed)
[1] = compound: CCCS(=O)(=O)Nc1ccc(F)c(C(=O)c2c[nH]c3ncc(-c4ccc(Cl)cc4)cc23)c1F [vemurafenib]
In short: (§1)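 To prepare the extract, K562 pellets were dounce-homogenised in PBS pH 7.4 with 1 mM MgCl2, giving crude material at 1 mg/mL protein. This was treated with 10 μM compound for 30 min, then heated in aliquots for 3 min over 48°C-58°C before pooling and addition of NP-40 to 0.5% at 4°C. Centrifugation at 21,000xg for 90 min left soluble protein in the supernatant, which TMTpro 16plex LC-MS/MS quantified with equalised channel sums. Results are log-two fold changes in thermal stability compared with solvent controls, from duplicates.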

[2] = compound: CCCS(=O)(=O)Nc1ccc(F)c(C(=O)c2c[nH]c3ncc(Cl)cc23)c1F
In short: as §1

[3] = compound: CCN(CCCOc1ccc2c(Nc3cc(CC(=O)Nc4cccc(F)c4)[nH]n3)ncnc2c1)CCOP(=O)(O)O [barasertib]
In short: as §1

[4] = compound: CC[C@@H]1C(=O)N(C)c2cnc(Nc3ccc(C(=O)NC4CCN(C)CC4)cc3OC)nc2N1C1CCCC1
In short: as §1

[5] = compound: CC[C@@H]1C(=O)N(C)c2cnc(Nc3ccc(C(=O)N[C@H]4CC[C@H](N5CCN(CC6CC6)CC5)CC4)cc3OC)nc2N1C(C)C [volasertib]
In short: as §1

[6] = compound: CCn1c(C(=O)N(C2CC2)C2CC2)cc2c3c(ncn3C)c(Nc3cc(C)n(C)n3)nc21
In short: as §1

[7] = compound: CCn1cc(-c2ccnc3[nH]c(-c4cccc(CN(C)C)c4)cc23)c(-c2ccc(NC(=O)N(C)C)cc2)n1
In short: as §1

[8] = compound: CN1CCC(CNc2ccc3ncc(-c4cccc(OC(F)(F)F)c4)n3n2)CC1
In short: as §1

[9] = compound: CN1CCN(CCOc2cc(OC3CCOCC3)c3c(Nc4c(Cl)ccc5c4OCO5)ncnc3c2)CC1 [saracatinib]
In short: as §1

[10] = compound: CN1CCN(c2nc(C3=C(c4c[nH]c5ccccc45)C(=O)NC3=O)c3ccccc3n2)CC1 [sotrastaurin]
In short: as §1

Measured: log2 fold change

CSTB (UniProt P04080)
Sequence of UniProt P04080 (P04080 whole entry, looked up): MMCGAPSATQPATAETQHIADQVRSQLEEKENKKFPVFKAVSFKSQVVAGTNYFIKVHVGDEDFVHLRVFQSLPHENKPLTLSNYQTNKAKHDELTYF
inactive: [1] 0.007 | [2] 0.001 | [3] 0.077 | [4] 0.043 | [5] 0.044 | [6] -0.027 | [8] 0.174 | [9] 0.013 | [10] 0.086
active: [7] -0.376

CIP2A (UniProt Q8TCG1)
inactive: [1] 0.036 | [2] 0.019 | [3] 0.153 | [4] 0.001 | [5] -0.086 | [6] 0.037 | [7] -0.07 | [8] -0.075 | [9] 0.009 | [10] 0.014

COG6 (UniProt Q9Y2V7)
Sequence of UniProt Q9Y2V7 (Q9Y2V7 whole entry, looked up): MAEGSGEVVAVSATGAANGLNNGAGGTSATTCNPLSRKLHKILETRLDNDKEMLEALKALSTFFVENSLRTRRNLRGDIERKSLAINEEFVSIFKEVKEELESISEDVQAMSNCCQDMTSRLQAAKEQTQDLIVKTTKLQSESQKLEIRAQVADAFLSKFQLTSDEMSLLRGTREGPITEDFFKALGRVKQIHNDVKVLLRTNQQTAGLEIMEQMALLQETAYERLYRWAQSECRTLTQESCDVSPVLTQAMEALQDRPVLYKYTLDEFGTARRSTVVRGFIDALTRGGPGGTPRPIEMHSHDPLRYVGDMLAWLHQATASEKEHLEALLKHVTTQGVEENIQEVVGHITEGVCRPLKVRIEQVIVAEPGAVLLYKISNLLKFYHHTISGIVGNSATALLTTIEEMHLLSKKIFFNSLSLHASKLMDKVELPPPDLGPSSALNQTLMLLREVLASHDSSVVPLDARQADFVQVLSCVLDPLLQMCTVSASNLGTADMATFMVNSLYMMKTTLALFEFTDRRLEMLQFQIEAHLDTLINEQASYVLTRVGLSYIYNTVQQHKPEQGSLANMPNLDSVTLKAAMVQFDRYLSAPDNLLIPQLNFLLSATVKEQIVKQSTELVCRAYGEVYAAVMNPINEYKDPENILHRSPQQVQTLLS
inactive: [1] 0.062 | [2] 0.013 | [3] 0.072 | [4] -0.004 | [5] -0.046 | [6] 0.015 | [7] -0.116 | [8] 0.017 | [9] 0.073 | [10] -0.017

DCUN1D4 isoform 3 (UniProt Q92564)
Sequence of UniProt Q92564 (Q92564 whole entry, looked up): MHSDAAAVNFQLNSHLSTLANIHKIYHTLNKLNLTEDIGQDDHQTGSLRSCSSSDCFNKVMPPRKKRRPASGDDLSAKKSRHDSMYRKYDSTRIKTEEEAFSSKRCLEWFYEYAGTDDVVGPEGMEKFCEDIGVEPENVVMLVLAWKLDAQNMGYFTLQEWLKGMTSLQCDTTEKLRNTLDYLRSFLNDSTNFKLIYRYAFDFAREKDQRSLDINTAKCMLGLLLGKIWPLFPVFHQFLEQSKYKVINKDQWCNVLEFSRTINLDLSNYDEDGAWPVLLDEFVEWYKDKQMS
active: [4] -0.321
inactive: [1] 0.066 | [2] 0.075 | [3] -0.027 | [5] 0.049 | [6] -0.02 | [7] -0.036 | [8] 0.02 | [9] 0.005 | [10] 0.028

DFFB (UniProt O76075)
Sequence of UniProt O76075 (O76075 whole entry, looked up): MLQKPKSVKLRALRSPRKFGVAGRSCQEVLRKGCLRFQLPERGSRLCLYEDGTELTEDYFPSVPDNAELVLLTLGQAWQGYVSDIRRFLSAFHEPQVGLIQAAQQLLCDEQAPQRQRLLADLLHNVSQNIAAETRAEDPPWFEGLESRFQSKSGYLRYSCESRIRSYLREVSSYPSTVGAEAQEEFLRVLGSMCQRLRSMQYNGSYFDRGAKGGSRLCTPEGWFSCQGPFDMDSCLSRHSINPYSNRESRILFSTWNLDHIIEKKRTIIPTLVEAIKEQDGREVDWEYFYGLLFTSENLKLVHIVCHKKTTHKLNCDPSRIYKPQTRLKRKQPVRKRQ
inactive: [1] 0.022 | [2] 0.044 | [3] -0.064 | [4] 0.037 | [5] -0.012 | [6] 0.1 | [7] -0.024 | [8] 0.061 | [9] 0.042 | [10] 0.06

CYCS (UniProt P99999)
inactive: [1] -0.011 | [2] -0.001 | [3] -0.01 | [4] 0.061 | [5] 0.041 | [6] 0.018 | [7] -0.025 | [8] 0.052 | [9] 0.008 | [10] -0.017

CINP isoform 3 (UniProt Q9BW66)
Sequence of UniProt Q9BW66 (Q9BW66 whole entry, looked up): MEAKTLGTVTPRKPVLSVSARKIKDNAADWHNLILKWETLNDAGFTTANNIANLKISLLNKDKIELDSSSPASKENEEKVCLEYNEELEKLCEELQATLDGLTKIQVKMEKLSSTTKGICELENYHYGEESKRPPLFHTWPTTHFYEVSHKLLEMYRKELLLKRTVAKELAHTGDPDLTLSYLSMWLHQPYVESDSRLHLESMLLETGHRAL
inactive: [1] -0.071 | [2] 0.01 | [3] 0.052 | [4] 0.098 | [5] -0.05 | [6] -0.033 | [7] -0.331 | [8] 0.189 | [9] 0.047 | [10] 0.014

CNST (UniProt Q6PJW8)
inactive: [1] 0.002 | [2] -0.026 | [3] -0.07 | [4] 0.079 | [5] -0.008 | [6] 0.02 | [7] -0.066 | [8] 0.019 | [9] 0.033 | [10] 0.039

DENND6A (UniProt Q8IWF6)
Sequence of UniProt Q8IWF6 (Q8IWF6 whole entry, looked up): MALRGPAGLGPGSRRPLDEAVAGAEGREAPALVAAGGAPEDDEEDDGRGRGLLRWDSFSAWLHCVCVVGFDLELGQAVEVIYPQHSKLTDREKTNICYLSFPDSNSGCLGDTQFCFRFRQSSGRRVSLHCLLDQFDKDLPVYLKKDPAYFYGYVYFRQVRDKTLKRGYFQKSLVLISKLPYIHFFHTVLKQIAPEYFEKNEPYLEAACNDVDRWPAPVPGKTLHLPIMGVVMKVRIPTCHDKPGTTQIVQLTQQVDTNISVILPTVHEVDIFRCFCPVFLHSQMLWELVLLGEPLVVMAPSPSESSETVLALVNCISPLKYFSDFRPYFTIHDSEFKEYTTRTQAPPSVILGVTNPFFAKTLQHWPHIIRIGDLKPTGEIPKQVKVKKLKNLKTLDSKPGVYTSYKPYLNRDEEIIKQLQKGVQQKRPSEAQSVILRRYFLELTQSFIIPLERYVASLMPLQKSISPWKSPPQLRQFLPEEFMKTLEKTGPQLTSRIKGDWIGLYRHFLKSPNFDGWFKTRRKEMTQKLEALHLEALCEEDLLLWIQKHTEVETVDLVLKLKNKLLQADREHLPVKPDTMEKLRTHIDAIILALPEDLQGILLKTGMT
inactive: [1] 0.025 | [2] 0.033 | [3] 0.066 | [4] 0.029 | [5] -0.062 | [6] 0.019 | [7] 0.017 | [8] 0.004 | [9] -0.012 | [10] -0.027

DIAPH3 (UniProt Q9NSV4)
inactive: [1] 0.041 | [2] 0.028 | [3] 0.057 | [4] -0.023 | [5] -0.099 | [6] 0.058 | [7] -0.098 | [8] -0.092 | [9] 0.053 | [10] 0.064

DCP1A (UniProt Q9NPI6)
Sequence of UniProt Q9NPI6 (Q9NPI6 whole entry, looked up): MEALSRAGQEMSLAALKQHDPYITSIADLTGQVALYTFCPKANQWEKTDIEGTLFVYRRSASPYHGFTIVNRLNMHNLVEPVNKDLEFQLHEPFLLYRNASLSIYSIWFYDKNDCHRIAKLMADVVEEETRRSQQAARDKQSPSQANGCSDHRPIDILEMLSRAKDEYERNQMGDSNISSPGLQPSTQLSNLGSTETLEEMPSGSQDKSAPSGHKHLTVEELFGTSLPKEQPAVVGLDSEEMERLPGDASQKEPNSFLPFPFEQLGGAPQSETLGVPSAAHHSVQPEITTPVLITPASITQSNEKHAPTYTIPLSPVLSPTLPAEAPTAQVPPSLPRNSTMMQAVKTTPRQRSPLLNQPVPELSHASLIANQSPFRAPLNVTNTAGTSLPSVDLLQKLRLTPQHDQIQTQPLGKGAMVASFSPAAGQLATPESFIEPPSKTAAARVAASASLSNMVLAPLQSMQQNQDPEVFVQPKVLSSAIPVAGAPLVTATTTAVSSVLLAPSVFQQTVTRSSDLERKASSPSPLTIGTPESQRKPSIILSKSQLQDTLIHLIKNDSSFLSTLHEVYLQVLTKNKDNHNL
inactive: [1] 0.023 | [2] 0.017 | [3] -0.066 | [4] 0.077 | [5] -0.055 | [6] 0.029 | [7] -0.082 | [8] 0.059 | [9] -0.006 | [10] -0.053

DIAPH1 (UniProt O60610)
inactive: [1] -0.002 | [2] -0.007 | [3] 0.006 | [4] -0.001 | [5] -0.002 | [6] 0.009 | [7] 0.091 | [8] -0.042 | [9] -0.006 | [10] -0.001

DNAH10 (UniProt Q8IVF4)
active: [7] -0.582
inactive: [1] 0.067 | [2] 0 | [3] 0.069 | [4] 0.064 | [5] 0.044 | [6] -0.05 | [8] 0.139 | [9] 0.022 | [10] -0.029

COG5 isoform 2 (UniProt Q9UP83)
inactive: [1] 0.001 | [2] 0.06 | [3] -0.116 | [4] -0.056 | [5] -0.084 | [6] -0.007 | [7] -0.02 | [8] 0.01 | [9] 0.057 | [10] 0.08

CTPS2 (UniProt Q9NRF8)
inactive: [1] 0.002 | [2] 0.01 | [3] 0.015 | [4] -0.028 | [5] -0.009 | [6] 0.011 | [7] -0.041 | [8] 0.058 | [9] 0.012 | [10] -0.044

CMBL (UniProt Q96DG6)
Sequence of UniProt Q96DG6 (Q96DG6 whole entry, looked up): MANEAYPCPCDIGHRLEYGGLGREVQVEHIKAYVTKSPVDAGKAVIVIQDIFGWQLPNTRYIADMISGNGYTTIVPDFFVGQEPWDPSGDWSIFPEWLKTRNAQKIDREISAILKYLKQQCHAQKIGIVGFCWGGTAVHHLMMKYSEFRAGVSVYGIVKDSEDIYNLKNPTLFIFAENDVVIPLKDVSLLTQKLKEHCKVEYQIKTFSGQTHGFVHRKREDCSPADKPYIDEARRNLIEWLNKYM
inactive: [1] -0.053 | [2] -0.027 | [3] -0.026 | [4] 0.081 | [5] 0.183 | [6] 0.004 | [7] -0.174 | [8] 0.129 | [9] -0.016 | [10] -0.015

COASY isoform 2 (UniProt Q13057)
Sequence of UniProt Q13057 (Q13057 whole entry, looked up): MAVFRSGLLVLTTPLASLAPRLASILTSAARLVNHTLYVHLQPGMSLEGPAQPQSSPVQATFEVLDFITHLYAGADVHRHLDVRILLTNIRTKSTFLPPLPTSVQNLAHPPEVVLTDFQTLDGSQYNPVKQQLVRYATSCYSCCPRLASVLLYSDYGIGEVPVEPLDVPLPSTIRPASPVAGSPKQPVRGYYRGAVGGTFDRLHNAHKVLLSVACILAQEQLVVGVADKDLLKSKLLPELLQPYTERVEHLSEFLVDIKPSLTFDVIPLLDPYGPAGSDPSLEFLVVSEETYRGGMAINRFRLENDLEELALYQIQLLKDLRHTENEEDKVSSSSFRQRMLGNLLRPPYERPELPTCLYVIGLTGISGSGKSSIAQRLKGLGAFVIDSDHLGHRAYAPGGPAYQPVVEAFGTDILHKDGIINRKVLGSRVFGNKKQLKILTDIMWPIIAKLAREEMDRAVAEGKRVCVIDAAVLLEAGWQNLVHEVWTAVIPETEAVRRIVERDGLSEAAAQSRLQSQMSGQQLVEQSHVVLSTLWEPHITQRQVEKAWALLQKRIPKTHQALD
inactive: [1] 0.076 | [2] 0.017 | [3] 0.011 | [4] -0.075 | [5] -0.098 | [6] 0.034 | [7] -0.063 | [8] 0.038 | [9] 0.021 | [10] 0.079

CKAP2 (UniProt Q8WWK9)
inactive: [1] -0.095 | [2] 0.01 | [3] -0.014 | [4] 0.073 | [5] 0.009 | [6] -0.024 | [7] 0.062 | [8] -0.094 | [9] 0.019 | [10] 0.019

CNP (UniProt P09543)
inactive: [1] 0.005 | [2] -0.011 | [3] 0.003 | [4] -0.097 | [5] -0.022 | [6] 0.019 | [7] -0.023 | [8] -0.028 | [9] 0.01 | [10] -0.008

DOCK8 (UniProt Q8NF50)
inactive: [1] 0.005 | [2] 0.013 | [3] 0.034 | [4] -0.075 | [5] -0.065 | [6] 0.04 | [7] 0 | [8] -0.033 | [9] 0.012 | [10] 0.023

CMSS1 (UniProt Q9BQ75)
inactive: [1] -0.011 | [2] 0.005 | [3] 0.023 | [4] -0.007 | [5] -0.011 | [6] 0 | [7] 0.212 | [8] -0.086 | [9] 0.007 | [10] -0.003

DMXL1 (UniProt Q9Y485)
inactive: [1] 0.024 | [2] 0.028 | [3] -0.005 | [4] 0.015 | [5] -0.06 | [6] 0.026 | [7] -0.017 | [8] -0.004 | [9] 0.002 | [10] 0.023

CLIP1 isoform 1 (UniProt P30622)
inactive: [1] -0.011 | [2] 0.016 | [3] -0.011 | [4] 0.034 | [5] 0.034 | [6] -0.03 | [7] -0.055 | [8] 0.02 | [9] 0.021 | [10] 0.008

CLPB isoform 2 (UniProt Q9H078)
Sequence of UniProt Q9H078 (Q9H078 whole entry, looked up): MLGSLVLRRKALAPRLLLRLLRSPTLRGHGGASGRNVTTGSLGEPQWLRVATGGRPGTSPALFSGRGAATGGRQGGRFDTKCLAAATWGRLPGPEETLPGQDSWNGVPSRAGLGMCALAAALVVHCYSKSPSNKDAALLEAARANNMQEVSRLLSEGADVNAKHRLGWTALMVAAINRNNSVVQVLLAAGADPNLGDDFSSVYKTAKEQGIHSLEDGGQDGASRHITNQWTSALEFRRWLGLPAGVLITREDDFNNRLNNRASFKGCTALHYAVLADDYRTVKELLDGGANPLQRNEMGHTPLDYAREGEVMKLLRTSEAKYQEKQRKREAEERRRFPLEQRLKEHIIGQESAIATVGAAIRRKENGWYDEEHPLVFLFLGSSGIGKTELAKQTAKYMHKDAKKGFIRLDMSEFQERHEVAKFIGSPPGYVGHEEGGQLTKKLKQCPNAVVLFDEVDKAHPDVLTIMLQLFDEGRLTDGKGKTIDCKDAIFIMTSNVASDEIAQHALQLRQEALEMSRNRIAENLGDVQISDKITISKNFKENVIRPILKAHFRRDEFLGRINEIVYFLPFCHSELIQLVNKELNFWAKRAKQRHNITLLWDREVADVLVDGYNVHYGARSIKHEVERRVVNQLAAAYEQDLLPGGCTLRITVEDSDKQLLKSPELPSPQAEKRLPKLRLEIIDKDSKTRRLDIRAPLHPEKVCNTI
inactive: [1] 0.011 | [2] 0.023 | [3] 0.026 | [4] 0.007 | [5] -0.042 | [6] 0.044 | [7] 0.078 | [8] -0.045 | [9] 0.004 | [10] -0.012

CHMP4A isoform 2 (UniProt Q9BY43)
Sequence of UniProt Q9BY43 (Q9BY43 whole entry, looked up): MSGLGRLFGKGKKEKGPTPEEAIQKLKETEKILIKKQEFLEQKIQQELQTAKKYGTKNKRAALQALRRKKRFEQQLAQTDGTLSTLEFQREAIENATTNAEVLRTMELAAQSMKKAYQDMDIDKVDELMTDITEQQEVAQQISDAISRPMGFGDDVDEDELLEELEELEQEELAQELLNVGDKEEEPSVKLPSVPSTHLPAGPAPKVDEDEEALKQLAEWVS
inactive: [1] 0 | [2] -0.002 | [3] -0.053 | [4] 0.064 | [5] 0.039 | [6] -0.002 | [8] 0.222 | [9] 0.048 | [10] 0.024
active: [7] -0.278

CNOT4 isoform 9 (UniProt O95628)
inactive: [1] 0.027 | [2] 0.014 | [3] -0.195 | [4] 0.028 | [5] -0.03 | [6] 0.015 | [8] 0.22 | [9] 0.1 | [10] 0.075
active: [7] -1.23

CKM (UniProt P06732)
Sequence of UniProt P06732 (P06732 whole entry, looked up): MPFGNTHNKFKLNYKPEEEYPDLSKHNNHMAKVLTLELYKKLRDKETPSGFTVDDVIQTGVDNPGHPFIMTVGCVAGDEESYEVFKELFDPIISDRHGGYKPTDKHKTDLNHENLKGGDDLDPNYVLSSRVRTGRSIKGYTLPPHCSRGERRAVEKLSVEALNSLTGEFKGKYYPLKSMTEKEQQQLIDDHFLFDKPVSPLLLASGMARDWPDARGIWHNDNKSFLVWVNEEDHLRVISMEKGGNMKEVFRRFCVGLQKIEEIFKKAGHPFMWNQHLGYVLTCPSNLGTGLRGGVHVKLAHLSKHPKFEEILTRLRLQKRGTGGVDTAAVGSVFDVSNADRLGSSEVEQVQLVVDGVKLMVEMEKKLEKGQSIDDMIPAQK
active: [7] -0.574
inactive: [1] 0.072 | [2] -0.018 | [3] -0.018 | [4] 0.086 | [5] -0.084 | [6] -0.039 | [8] 0.17 | [9] -0.014 | [10] 0.086
